# The list is not random: actives were taken first. Their share in the collection is about 3.2%.
# Nrf2 inh – inhibitors of Nrf2 signaling. A549 ARE-Fluc reporter, luciferase luminescence, 18-24 h. Potency, µM (series often up to 46 µM), for the others: top-dose activity change, negative = inhibition, hits mostly inhibitors. hit rate 2.1% among 360,000. AID 504444; note: potency is the fitted concentration of half-maximal effect; % is set by controls: 0 for no effect and ±100 for the full control effect; nearly all actives have a fitted effect of over 60% in size
#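 Concentration-response testing used A549 ARE_Fluc cells at 5000 cells/well. Following an 18-24 h compound incubation, viability was read by fluorescence (Ex 405/Em 525) and luciferase output by luminescence.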
# Nrf2 ARE act – Nrf2 pathway activation; AREc32 ARE-luciferase reporter (MCF7-derived line), luminescence, 24 h; Potency, µM (titrated, usually from 46.1 µM), without a hit: at the top dose activation, usual class: activators; hit rate 0.31% among 410,000; note: potency is the fitted concentration of half-maximal effect; % of control where 0% means no effect; nearly all actives have a fitted effect of over 65% in size
#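 Cells of the AREc32 ARE-luciferase line are plated in OPTI-MEM containing 5% FBS and left overnight at 37 deg C. Compounds are pinned in, incubation continues 24 hr, and firefly luciferase signal is then measured.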
# p53 reactivation – re-activators of mutant p53 | H1299 p53-A138V BP100-luciferase reporter, luminescence, 24 h | Potency, µM (top dose mostly 92.2 µM), for inactives: top-dose activity change, positive = activation, actives largely listed as activators | hit rate 0.063% among 320,000; note: potency is the fitted concentration of half-maximal effect; % of control where 0% means no effect; nearly all actives have a fitted effect of over 45% in size
#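 p53-null H1299 cells stably carrying temperature-sensitive p53-A138V and a BP100-luciferase reporter were pinned with compounds (4-point, 1:5 series) and held 24 hrs at 37 deg C. Luminescence was read 10 min after detection reagent.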
# BRCA1 expr up – increases BRCA1 expression | Potency, µM (series often up to 46.1 µM), for the others: at the highest dose activation, hits mostly activators | MCF7-BRCA1-FFLuc reporter, luminescence, 48 h; response scale: scaled: vehicle 0%, 10 µM genistein 100% | AID 624202 | hit rate 1.1% among 380,000; note: potency is the fitted concentration of half-maximal effect; nearly all actives have a fitted effect of over 80% in size
#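 48 h compound treatment of MCF7-BRCA1-FFLuc cells (phenol-red free MEM, 37 °C), then 15 min with luciferase substrate and luminescence imaging.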
# IL-2 act – IL-2 activation; IL-2 activation reporter assay, cell-based qHTS; stimulated with anti-CD3/CD4/CD28 beads; in transgenic mouse T cells; activation, % (series mostly up to about 46 µM); hit rate 0.065% among 360,000; in the data active = activation above about 50%; inconclusive = mostly about 30% to 49%; note: 0% is about no effect
#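 Readout: EGFP and DsRed signals by fluorescent plate cytometry. Unstimulated transgenic mouse T cells received compound 60 min before antibody-bead stimulation, then incubated 18 h at 37 degrees C.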
# A549 tox – kills or reduces viability of A549 cells in Nrf2 counter-screen | A549 ARE-Fluc cells, CellTiter-Fluor viability, 18-24 h | Potency, µM (series often up to 46 µM), for inactives: at the highest dose activity change, negative = cytotoxicity, hits mostly inhibitors | hit rate 0.16% among 390,000 | AID 504648; note: potency is the fitted concentration of half-maximal effect; % is set by controls: 0 for no effect and ±100 for the full control effect
#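 Cytotoxicity counterscreen: CellTiter-Fluor fluorescence was measured in A549 ARE_Fluc cells after 18-24 h of compound exposure in a concentration series. The subsequent BugLite luminescent read reports ARE-luciferase activity.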
# * hit, by the source's call; ? = inconclusive; . = not tested or not shown; [ ] = dose if it differs, or a comment. Unless noted, calls come from the whole dose curve; as a rule, active = well fitted curve in the direction sought with a large enough effect; inconclusive = small, poorly fitted or top-dose-only effect, or another doubt; inactive = no such curve, though single readings can be large; an effect the other way counts as inactive or inconclusive.
SMILES,Nrf2 inh,Nrf2 ARE act,p53 reactivation,BRCA1 expr up,IL-2 act,A549 tox
COc1ccc(OC)c(NC(=O)CSC2=NN3CCCC(=O)N=C3S2)c1,-10%,0%,-4%,-24%,0,1%
O=C(CCN1C(=O)/C(=C/c2ccccc2Cl)SC1=S)N1CCCC1,10%,22%,-32%,0%,-2,?
CCN1C(C(=O)c2ccccc2)=C(OC(=O)COc2ccccc2)c2ccccc2S1(=O)=O,?,0%,.,.,.,15µM*
O=C(Nc1ncc(Cl)cn1)c1cccs1,?,4%,13%,13µM*,0,8%
COc1ccc(NC(=O)Nc2cccs2)cc1OC,8%,5%,5%,90%,-1,3%
CN(C)/C=C(\C#N)C(=O)Nc1ccc(F)c(Cl)c1,23%,7%,16%,7.9µM*,-1,0%
O=[N+]([O-])c1cc(C(F)(F)F)ccc1NCCc1c[nH]c2ccccc12,-12%,2%,40µM*,-26%,-1,-12%
Cc1ccc(NC(=O)CCc2nnc3n(C)c(=O)c4sccc4n23)cc1C,-6%[9.27 µM],-1%,.,.,.,?
COc1cc(CNC(=O)c2cnc3c(-c4cccc(C)c4)c(C)nn3c2C)cc(OC)c1OC,21µM*,-1%,.,.,.,0%
COc1cccc(CNC(=O)Cc2c(C)c3ccc(OC)c(C)c3oc2=O)c1,8%,0%,.,.,.,-5%
CC(C)(C)c1ccc(NC(=O)N2CCN(c3ccc([N+](=O)[O-])cn3)CC2)cc1,13µM*,4%,4%,-35%,0,-8%
O=C(C[n+]1ccccc1Cl)c1ccc2ccccc2c1,.,.,.,49%,.,.
O=C(NCc1ccccn1)Nc1ccc(Cl)cc1Cl,9%,0%,?,7.9µM*,0,2%
Cc1c(C=O)c2cc(OCc3ccccc3)ccc2n1C,23%,4%,17%,10µM*,-4,2%
COc1ccc(C(CC(=O)NCc2ccc(Cl)cc2)N2Cc3ccccc3C2=O)cc1OC (stereo unspecified),?,0%,.,.,.,-5%
Cc1cc(OCc2cc(C(=O)N(C)C(C)c3ccccn3)no2)cc(C)c1Cl (stereo unspecified),?,3%,?,11µM*,-1,12%
Cc1cc(C)c(Cn2c(C3CC(=O)N(c4ccc(F)cc4)C3)nc3ccccc32)c(C)c1 (stereo unspecified),?,3%,.,.,.,?
COc1cc(-c2nc(Cn3nnc(C(=O)Nc4cc(C)cc(C)c4)c3C)c(C)o2)cc(OC)c1OC,-21%,-1%,.,-17%,.,-3%
Cc1ccc(-c2nc(CN(C)Cc3cccc4cnccc34)c(C)o2)s1,23µM*,4%,-2%,-33%,-6,-2%
COc1ccc(/C=N/NC(=O)c2cc(C(C)(C)C)[nH]n2)cc1COc1ccc(F)cc1F,21µM*,-1%,-8%,-50%,-1,?
COc1ccc(C(=O)N/N=C/c2ccccn2)cc1,.,2%,.,?,1,.
CN(CC(=O)Nc1cccc(S(=O)(=O)N2CCCC2)c1)CC(=O)Nc1ccc(Cl)c(C(F)(F)F)c1,26µM*,1%,-4%,-71%,-5,?
Cc1cc(OCC(=O)Nc2ccc(C(=O)OC3CCCCC3)cc2)cc(C)c1Cl,8%,-1%,.,.,.,-1%
CSc1ccccc1C(=O)N1CCN(c2cccc(Cl)c2)CC1,16µM*,2%,-5%,-93%,0,?
COc1cc(C(=O)NC(=S)Nc2ccc(Cc3ccncc3)cc2)cc(OC)c1OC,?,5%,4%,-2%,-3,-10%
SMILES,Nrf2 inh,Nrf2 ARE act,p53 reactivation,BRCA1 expr up,IL-2 act,A549 tox
O=S(=O)(Nc1ccc(Cc2ccncc2)cc1)c1ccc(Cl)s1,18µM*,0%,10%,-20%,-1,0%
C=C1C(=O)C=C2CN(C(=O)c3ccccc3)[C@@](Cc3ccc(F)cc3)(C(=O)OC)[C@@H]12,13µM*,-3%,-29%,-81%,0,10µM*
Clc1ccc(COc2ccccc2-c2ccnc3ncnn23)cc1,9%,11%,9%,11µM*,0,8%
Cc1ccccc1C(=O)Nc1nc2c(s1)CC(C(C)(C)C)CC2 (stereo unspecified),?,0%,.,.,.,4%
COc1ccc(S(=O)(=O)Nc2cccc3c2O[C@H](CN(C)Cc2ccc(Cl)c(Cl)c2)[C@@H](C)CN([C@H](C)CO)C3=O)cc1,?,0%,-1%,-15%,0,?
O=c1oc2ccccc2cc1-c1cn2cc(Cc3ccccc3F)sc2n1,?,6%,.,.,.,-10%
Cc1cccc(N2C(=O)N(Cc3cccc(C#N)c3)c3ccccc3S2(=O)=O)c1,.,0%,.,0%,.,-3%
Oc1ccc(-c2nnc(SCc3ccccc3)o2)cc1,?,1%,.,10µM*,0,-3%
COc1ccc(NC(=O)CSc2cn(CCNC(=O)c3ccc(OC)cc3)c3ccccc23)cc1,-27%,4%,.,12%,.,-13%
Cc1ccc2oc(-c3ccc(C)c(NC(=O)COc4ccc(Cl)cc4C)c3)nc2c1,.,.,.,12%,.,.
O=C(NCC(=O)N1CCN(Cc2ccccc2)CC1)c1ccc(Cl)cc1,29µM*,0%,-16%,-1%,-4,-16%
COC(=O)c1scc(-c2ccc(C)cc2)c1S(=O)(=O)Nc1cccc(C(F)(F)F)c1,-14%,11%,.,.,.,2%
COc1ccc(C2C3C=CCC(c4ccccc4)C3C(=O)N2Cc2ccccc2)cc1Cl (stereo unspecified),21µM*,.,.,.,.,?
O=C(NC1CCc2ccccc21)C1CCN(S(=O)(=O)c2ccc(Cl)cc2)CC1 (stereo unspecified),-11%,0%,4%,-26%,0,2%
Cc1cc(Nc2ccc(Br)c(C)c2)n2nc(-c3ccco3)nc2n1,.,6%,.,.,.,-6%
Cc1ccc(C)c(N(C(=O)Cc2cccs2)C(C(=O)NC2CCCC2)c2ccc(C)o2)c1 (stereo unspecified),-1%,-1%,-7%,-28%,0,-8%[1.84 µM]
COc1cccc(OC)c1C1=Nn2c(nnc2-c2ccccc2O)SC1,13%,.,.,.,.,3%
Cc1nn(-c2ccccc2)c(/N=C/c2ccccc2O)c1-c1ccccc1,15%,1%,?,13µM*,-2,1%

# Screening results: PubChem BioAssay, National Center for Advancing Translational Sciences (NCATS)
